About 83,000 compounds went through this panel and 20% of them were active in at least one assay; those are over-represented in the sample as a whole.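 Method: cells in 96-well plates; compound added at one concentration; 48 h incubation; percent growth measured; values under 10 scored active.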 Calls of active or inactive are those of the source.
Assays:
Assay in all cases: NCI-60 one-dose screen, 48 h (100 = growth as untreated, 0 = no growth, -100 = all killed)
Details in all cases: 10 µM unless noted
EKVX NSCLC = system: EKVX NSCLC
SN12C renal = system: SN12C renal
UO-31 renal = system: UO-31 renal
TK-10 renal = system: TK-10 renal
ACHN renal = system: ACHN renal
CAKI-1 renal = system: CAKI-1 renal
A498 renal = system: A498 renal
CCRF-CEM leukemia = system: CCRF-CEM leukemia
MOLT-4 leukemia = system: MOLT-4 leukemia
OVCAR-8 ovarian = system: OVCAR-8 ovarian
OVCAR-5 ovarian = system: OVCAR-5 ovarian
OVCAR-4 ovarian = system: OVCAR-4 ovarian
SK-OV-3 ovarian = system: SK-OV-3 ovarian
IGROV1 ovarian = system: IGROV1 ovarian
OVCAR-3 ovarian = system: OVCAR-3 ovarian
NCI/ADR-RES ovarian = system: NCI/ADR-RES ovarian
T-47D breast = system: T-47D breast
RPMI-8226 leukemia = system: RPMI-8226 leukemia
HS 578T breast = system: HS 578T breast
SR leukemia = system: SR leukemia

Measured: growth

O=C(CSCC(=O)N/N=C/c1ccccc1O)N/N=C\c1ccccc1O
inactive: EKVX NSCLC 44.8% | SN12C renal 29% | TK-10 renal 24.4% | ACHN renal 11.9% | CAKI-1 renal 11.4% | A498 renal 99.1% | OVCAR-8 ovarian 28.3% | OVCAR-5 ovarian 56.2% | OVCAR-4 ovarian 27.5% | SK-OV-3 ovarian 27.8% | IGROV1 ovarian 18.9% | OVCAR-3 ovarian 34.5% | NCI/ADR-RES ovarian 26.1% | T-47D breast 35.5%
active: UO-31 renal 7.47% | CCRF-CEM leukemia 3.39% | MOLT-4 leukemia -4.94%

CC(C)[C@H]1CC[C@H]2[C@@H](CC[C@H]3[C@](C)(CN)CCC[C@]23C)C1
inactive: EKVX NSCLC 68.5% | SN12C renal 85.9% | UO-31 renal 70.1% | TK-10 renal 89.6% | ACHN renal 84% | CAKI-1 renal 87.6% | A498 renal 81.3% | CCRF-CEM leukemia 48.3% | MOLT-4 leukemia 37.2% | RPMI-8226 leukemia 21.6% | OVCAR-8 ovarian 97.9% | OVCAR-4 ovarian 67.6% | SK-OV-3 ovarian 111% | IGROV1 ovarian 92.6% | OVCAR-3 ovarian 22.7% | HS 578T breast 94.6% | NCI/ADR-RES ovarian 89.5% | T-47D breast 64%

Cc1ccc(C(O)C2=CC(=O)c3ccccc3C2=O)cc1 (stereo not given)
inactive: EKVX NSCLC 91.2% | SN12C renal 94.9% | UO-31 renal 73.2% | TK-10 renal 118% | ACHN renal 86.7% | CAKI-1 renal 100% | A498 renal 95.9% | MOLT-4 leukemia 94.7% | SR leukemia 90% | OVCAR-8 ovarian 91.3% | OVCAR-5 ovarian 95.4% | SK-OV-3 ovarian 105% | IGROV1 ovarian 89.6% | OVCAR-3 ovarian 93.3% | HS 578T breast 104% | NCI/ADR-RES ovarian 96.4% | T-47D breast 76.5%

Cc1cc([N+](=O)[O-])c(C)cc1C(=O)O
inactive: EKVX NSCLC 112% | SN12C renal 105% | UO-31 renal 85.4% | TK-10 renal 105% | ACHN renal 99.8% | CAKI-1 renal 97.4% | A498 renal 96.6% | CCRF-CEM leukemia 104% | MOLT-4 leukemia 112% | RPMI-8226 leukemia 115% | OVCAR-8 ovarian 103% | OVCAR-4 ovarian 111% | SK-OV-3 ovarian 99.2% | IGROV1 ovarian 110% | OVCAR-3 ovarian 106% | HS 578T breast 107% | NCI/ADR-RES ovarian 103% | T-47D breast 83.5%

COC(=O)CCC1=C(C)C(C)=N/C1=C\c1[nH]c(-c2ccc[nH]2)cc1OC
active: UO-31 renal -67% | ACHN renal -7.31% | A498 renal 4.29% | CCRF-CEM leukemia -22.7% | SR leukemia -31.4% | RPMI-8226 leukemia -61.8% | OVCAR-8 ovarian 5.55% | HS 578T breast -6.06% | NCI/ADR-RES ovarian 6.26% | T-47D breast 7.35%
inactive: EKVX NSCLC 29.9% | SN12C renal 13.9% | TK-10 renal 16% | CAKI-1 renal 11.6% | OVCAR-5 ovarian 22.7% | OVCAR-4 ovarian 11.8% | SK-OV-3 ovarian 16.2% | IGROV1 ovarian 18.4%

S=c1[nH]nc2sc3ccccc3n12
inactive: EKVX NSCLC 116% | SN12C renal 103% | UO-31 renal 84.2% | TK-10 renal 126% | ACHN renal 99.2% | CAKI-1 renal 110% | A498 renal 76.1% | CCRF-CEM leukemia 100% | SR leukemia 88.5% | RPMI-8226 leukemia 105% | OVCAR-8 ovarian 107% | OVCAR-5 ovarian 108% | OVCAR-4 ovarian 103% | SK-OV-3 ovarian 109% | IGROV1 ovarian 96.9% | OVCAR-3 ovarian 119% | HS 578T breast 114% | NCI/ADR-RES ovarian 112% | T-47D breast 101%

CCC[C@H](N[C@@H](C)C(=O)N1[C@H](C(=O)O)C[C@@H]2CCCC[C@@H]21)C(=O)OCC
inactive: EKVX NSCLC 111% | SN12C renal 101% | UO-31 renal 77.4% | TK-10 renal 113% | ACHN renal 90.8% | CAKI-1 renal 102% | A498 renal 98.9% | CCRF-CEM leukemia 105% | MOLT-4 leukemia 115% | RPMI-8226 leukemia 109% | OVCAR-8 ovarian 102% | SK-OV-3 ovarian 113% | IGROV1 ovarian 108% | OVCAR-3 ovarian 104% | HS 578T breast 98% | NCI/ADR-RES ovarian 98.5% | T-47D breast 124%

COc1ccc(-n2nc3c(c2-c2ccc(OC)c(OC)c2)-c2oncc2CC3)cc1
inactive: EKVX NSCLC 92.6% | SN12C renal 88.4% | UO-31 renal 79.1% | TK-10 renal 103% | ACHN renal 55.7% | CAKI-1 renal 80.6% | A498 renal 83.5% | CCRF-CEM leukemia 50.4% | MOLT-4 leukemia 72.6% | RPMI-8226 leukemia 56.7% | OVCAR-8 ovarian 84.7% | OVCAR-4 ovarian 86.1% | SK-OV-3 ovarian 106% | IGROV1 ovarian 99.1% | OVCAR-3 ovarian 76.4% | NCI/ADR-RES ovarian 80.6% | T-47D breast 71%

C[C@]12C[C@H](O)[C@H]3[C@@H](CCC4=CC(=O)CC[C@@]43C)[C@@H]1CC[C@@H]2C(=O)CO
inactive: EKVX NSCLC 80.7% | SN12C renal 79.9% | UO-31 renal 89.6% | TK-10 renal 108% | ACHN renal 95.8% | CAKI-1 renal 101% | A498 renal 43.5% | CCRF-CEM leukemia 78.1% | SR leukemia 111% | OVCAR-8 ovarian 104% | OVCAR-5 ovarian 43.8% | OVCAR-4 ovarian 97.7% | SK-OV-3 ovarian 81.3% | OVCAR-3 ovarian 110% | HS 578T breast 108% | T-47D breast 92%
active: RPMI-8226 leukemia 0.491% | NCI/ADR-RES ovarian -34.7%

N=c1ccn2c(n1)O[C@@H]1[C@@H](O)[C@H](CO)O[C@@H]12
inactive: EKVX NSCLC 98.8% | SN12C renal 54.3% | UO-31 renal 15.5% | TK-10 renal 67.2% | ACHN renal 11.8% | CAKI-1 renal 55.3% | A498 renal 99.3% | CCRF-CEM leukemia 31.5% | MOLT-4 leukemia 28.2% | RPMI-8226 leukemia 94.4% | OVCAR-8 ovarian 25.7% | OVCAR-4 ovarian 76.7% | SK-OV-3 ovarian 61.7% | IGROV1 ovarian 71.4% | OVCAR-3 ovarian 87.5% | HS 578T breast 99% | NCI/ADR-RES ovarian 41.6% | T-47D breast 92.7%

CC[N+](C)(CC)CCCC(C)Nc1ccnc2cc(Cl)ccc12 (stereo not given)
inactive: EKVX NSCLC 109% | SN12C renal 109% | UO-31 renal 91.4% | TK-10 renal 124% | ACHN renal 114% | CAKI-1 renal 102% | A498 renal 100% | CCRF-CEM leukemia 103% | RPMI-8226 leukemia 106% | OVCAR-8 ovarian 100% | OVCAR-5 ovarian 119% | OVCAR-4 ovarian 112% | SK-OV-3 ovarian 111% | IGROV1 ovarian 110% | OVCAR-3 ovarian 101% | HS 578T breast 104% | NCI/ADR-RES ovarian 112% | T-47D breast 101%

C=C(C)[C@@H]1C[C@H](O)Cc2cc(Cl)cc(Cl)c2N1
inactive: EKVX NSCLC 84.3% | SN12C renal 96.9% | UO-31 renal 81.4% | TK-10 renal 98.7% | ACHN renal 95.9% | CAKI-1 renal 91.6% | A498 renal 87.2% | CCRF-CEM leukemia 103% | SR leukemia 108% | RPMI-8226 leukemia 116% | OVCAR-8 ovarian 99.6% | OVCAR-4 ovarian 103% | SK-OV-3 ovarian 101% | IGROV1 ovarian 105% | OVCAR-3 ovarian 108% | HS 578T breast 100% | NCI/ADR-RES ovarian 102% | T-47D breast 99.3%

O=C(Nc1ccccc1Cl)c1cnc2ccc(C3CCNCC3)cn12
active: UO-31 renal -9.91% | TK-10 renal -13.2% | CAKI-1 renal -40.1% | IGROV1 ovarian -50.5% | HS 578T breast 9.47%
inactive: EKVX NSCLC 38.5% | SN12C renal 58.8% | ACHN renal 12.7% | A498 renal 36.6% | CCRF-CEM leukemia 112% | SR leukemia 93% | RPMI-8226 leukemia 108% | OVCAR-8 ovarian 65.5% | OVCAR-5 ovarian 30.8% | OVCAR-4 ovarian 101% | SK-OV-3 ovarian 40.3% | OVCAR-3 ovarian 62.2% | NCI/ADR-RES ovarian 90.5% | T-47D breast 51.8%

Cc1cc2cn3c4cccnc4[nH]c(=O)c3c2cc1C
active: CCRF-CEM leukemia 4.5% | RPMI-8226 leukemia -5.48% | OVCAR-8 ovarian -46.1% | NCI/ADR-RES ovarian 9.65% | T-47D breast -21.3%
inactive: EKVX NSCLC 76.7% | SN12C renal 22.5% | UO-31 renal 58.9% | TK-10 renal 61.3% | ACHN renal 82.1% | CAKI-1 renal 75.7% | A498 renal 95.8% | OVCAR-5 ovarian 92.9% | OVCAR-4 ovarian 47.9% | SK-OV-3 ovarian 81% | IGROV1 ovarian 65% | OVCAR-3 ovarian 29.5%

CCCCCCCC/C=C/CCCCCCCC1=NC(C)(C)CN1CC(C)O (stereo not given)
inactive: EKVX NSCLC 71.2% | SN12C renal 54.9% | TK-10 renal 82.8% | ACHN renal 28% | CAKI-1 renal 62% | A498 renal 76.9% | OVCAR-8 ovarian 38.8% | OVCAR-5 ovarian 83.8% | OVCAR-4 ovarian 61.7% | SK-OV-3 ovarian 88.5% | OVCAR-3 ovarian 31% | NCI/ADR-RES ovarian 73.4% | T-47D breast 28.6%
active: UO-31 renal -73.9% | CCRF-CEM leukemia -37.9% | IGROV1 ovarian -15.1% | HS 578T breast 3.01%

Cc1cc(NC(=O)c2ccc(N)cc2)ccc1N=Nc1ccc2c(O)c(N=Nc3ccc(Cl)c(S(=O)(=O)O)c3)c(S(=O)(=O)O)cc2c1
inactive: EKVX NSCLC 106% | SN12C renal 102% | UO-31 renal 79.5% | TK-10 renal 73% | ACHN renal 71.5% | CAKI-1 renal 87.1% | A498 renal 88.9% | CCRF-CEM leukemia 55.7% | SR leukemia 66.5% | RPMI-8226 leukemia 65.6% | OVCAR-8 ovarian 70.2% | OVCAR-5 ovarian 92.2% | SK-OV-3 ovarian 88.6% | IGROV1 ovarian 73% | OVCAR-3 ovarian 85.9% | HS 578T breast 103% | NCI/ADR-RES ovarian 76.1% | T-47D breast 70.9%

Clc1ccc(-c2nc(-c3cccs3)no2)c(Cl)c1
inactive: EKVX NSCLC 72.6% | SN12C renal 101% | UO-31 renal 70.9% | TK-10 renal 71.4% | ACHN renal 99.8% | CAKI-1 renal 82% | A498 renal 111% | CCRF-CEM leukemia 86% | RPMI-8226 leukemia 86% | OVCAR-8 ovarian 97.1% | SK-OV-3 ovarian 93.9% | IGROV1 ovarian 66.8% | OVCAR-3 ovarian 99.2% | HS 578T breast 96.1% | NCI/ADR-RES ovarian 103% | T-47D breast 51.7%
